# ID4 SMM = binders of human ID4 protein. P47928. small molecule microarray, Flag-ID4 binding, fluorescence F/B. calls only. 1.2% of 31,000 active. AID 624137; call rule not given here;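 note: a binder raises fluorescence above local background on the spot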
# Target sequence (P47928 whole entry, looked up): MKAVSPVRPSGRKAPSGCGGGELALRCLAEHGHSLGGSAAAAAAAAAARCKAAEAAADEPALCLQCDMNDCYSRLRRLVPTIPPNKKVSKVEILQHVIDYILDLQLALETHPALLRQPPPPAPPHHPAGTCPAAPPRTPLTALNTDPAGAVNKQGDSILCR
# Active calls of the source: *; i = inactive; + = active, no number. Many of the other results were omitted from the sample, so hits are more common in it than they were.
SMILES,ID4 SMM
C[C@@H]1CN([C@H](C)CO)C(=O)c2cc(NS(C)(=O)=O)ccc2O[C@H]1CN(C)Cc1ccccc1,i
Cc1ccc(NC(=O)CSc2nnnn2-c2ccc(Cl)c(C(=O)O)c2)cc1C,+
CNC[C@@H]1Oc2ccc(NC(=O)CCN3CCOCC3)cc2CC(=O)N([C@H](C)CO)C[C@H]1C,i
CCn1c(SCC(=O)Nc2ccc(Br)c(Cl)c2)nnc1-c1ccccc1O,i
Cc1ccc2c(C)c(C(=O)Nc3sc4c(c3C(=O)NCc3ccco3)CCC4)oc2c1,i
COC(=O)c1ccc(OC(=O)CS(=O)c2ccc(C(F)(F)F)cc2[N+](=O)[O-])cc1 (stereo not drawn),i
COC(=O)c1cccc(NC(=O)CSc2n[nH]c(-c3ccc(Cl)cc3)n2)c1,i
CCN1CCN(C(=O)C2CCCN2S(=O)(=O)c2cccc3nsnc23)CC1 (stereo not drawn),i
O=C(CCc1ccc(O)c(O)c1)C[C@H](CCc1ccc(O)c(O)c1)O[C@@H]1OC[C@@H](O)[C@H](O)[C@H]1O,i
Cn1c(=O)c2c(nc(NCCN)n2Cc2ccc(Cl)cc2)n(C)c1=O,i
Cn1c(NCCCN)nc2c1c(=O)n(Cc1ccccc1Cl)c(=O)n2C,+
CCOc1cc(C)c(Cl)cc1S(=O)(=O)NCc1ccccn1,i
O=C(NCc1ccc(F)cc1)[C@H]1C[C@H]2C(=O)N3CCC[C@H]3C(=O)N2[C@H]1c1cccc(OCCO)c1,+
Cc1ccc(-c2cnc3c(c2)C(=O)N([C@H](C)CO)C[C@@H](C)[C@@H](CN(C)C)O3)cc1,i
C#CCOc1ccc(C(Nc2ccccn2)c2ccc3cccnc3c2O)cc1 (stereo not drawn),i
CC(Oc1cccc(Cl)c1)C(=O)NCc1ccco1 (stereo not drawn),i
C[C@H](CO)N1C[C@H](C)[C@@H](CN(C)C(=O)Nc2ccccc2)Oc2ccc(NS(C)(=O)=O)cc2C1=O,+
O=C(C[C@@H]1CC[C@@H](NS(=O)(=O)c2ccccc2)[C@@H](CO)O1)NCCN1CCCCC1,+
C[C@@H]1CN([C@H](C)CO)C(=O)c2cc(NS(C)(=O)=O)ccc2O[C@@H](C)CCCCO[C@H]1CN(C)Cc1ccccc1,i
Cn1c(SCC(=O)Nc2c(F)cc(F)cc2Br)nnc1-c1cccnc1,i
COc1ccc(C(=O)NCC(=O)Nc2ccc(C)c(Cl)c2)cc1,i
O=C(CSc1nc2ccccc2c(=O)n1-c1ccc(Cl)cc1)Nc1ccc(Cl)c(Cl)c1,i
C[C@H]1CCCCO[C@H](CN(C)C(=O)Nc2ccccc2)[C@@H](C)CN([C@@H](C)CO)C(=O)c2cc(NS(C)(=O)=O)ccc2O1,i
COC(=O)C(CC(=O)c1ccc(Br)cc1)n1cncn1 (stereo not drawn),i
COc1ccc(-c2cnc3c(c2)C(=O)N([C@@H](C)CO)C[C@@H](C)[C@@H](CN(C)Cc2ccccn2)O3)cc1,i
SMILES,ID4 SMM
Cc1ccc(S(=O)(=O)Nc2cc(Cl)c(O)c(Sc3nc(C)cc(C)n3)c2)cc1,i
CCCc1cc(=O)[nH]c(SCC(=O)Nc2ccccc2C)n1,i
CCc1c(O)nc(SCC(=O)Nc2ccc(OC)cc2)n(-c2ccccc2)c1=O,i
CNC[C@H]1Oc2ccc(NC(=O)c3ccncc3)cc2CC(=O)N([C@@H](C)CO)C[C@@H]1C,i
CNC(=S)N(Cc1ccco1)C1CC(=O)N(c2ccc(C(=O)OC)cc2)C1=O (stereo not drawn),i
O=[N+]([O-])c1ccccc1CN1CCN(CCO)CC1,+
O=C(CCCN1C(=O)c2ccccc2C1=O)Nc1cc(Cl)cc(Cl)c1,i
Cc1ccc(Cl)cc1N(CC(=O)O)S(C)(=O)=O,i
CCN1CCN(c2oc(COc3ccccc3C)nc2C#N)CC1,i
C[C@@H]1CN([C@@H](C)CO)C(=O)c2cc(C#CCN(C)C)cnc2O[C@@H]1CN(C)C(=O)c1cccc(F)c1,i
COc1cccc(OCC(=O)Nc2ccc(-c3nc4ccccc4[nH]3)cc2)c1,+
COc1ccc(OC)c(C2C(C(=O)c3ccco3)C(=O)C(=O)N2CCN(C)C)c1 (stereo not drawn),i
O=C(C[C@H]1CC[C@H](NS(=O)(=O)c2ccccc2)[C@@H](CO)O1)NCCN1CCCCC1,i
COC(=O)c1ccccc1NC(=O)C(C)NS(=O)(=O)c1ccc(Cl)cc1 (stereo not drawn),i
COc1ccc(NC(=O)Cc2coc3c(C)c(C)ccc23)c(OC)c1,i
C[C@H](CO)N1C[C@H](C)[C@@H](CN(C)Cc2ccccc2)Oc2ccc(NS(C)(=O)=O)cc2C1=O,+
N#Cc1nc(-c2ccccc2Cl)oc1NCCCN1CCOCC1,i
O=C(Cc1ccccc1[N+](=O)[O-])Nc1ccc(S(=O)(=O)N2CCCCC2)cc1,i
CNC(=O)C(=O)NCCc1c[nH]c2ccccc12,i
O=C(Nc1ccc(Cl)cc1Cl)NC(Cc1ccc(O)cc1)C(=O)O (stereo not drawn),+
CN(C)CCCCCCNC(=O)[C@H]1C[C@H]2C(=O)N3CCC[C@H]3C(=O)N2[C@H]1c1cccc(OCCO)c1,+
C[C@H]1CCCCO[C@@H](CN(C)C(=O)c2ccncc2)[C@@H](C)CN([C@@H](C)CO)C(=O)c2cc(NS(=O)(=O)c3ccccc3)ccc2O1,+
CNC[C@@H]1Oc2cc(C#Cc3ccccc3)ccc2S(=O)(=O)N([C@H](C)CO)C[C@H]1C,i
C[C@H](CO)N1C[C@H](C)[C@@H](CN(C)Cc2ccccc2)OCCCC[C@H](C)Oc2ccc(NS(=O)(=O)c3cccs3)cc2C1=O,i
Cc1cc(C)n2nc(NCc3cccc([N+](=O)[O-])c3)nc2n1,i
SMILES,ID4 SMM
CC(C)[C@@H]1NC(=O)[C@H](Cc2ccccc2)NC(=O)[C@@H](CC(=O)O)NC(=O)CNC(=O)[C@H](CCCN=C(N)N)NC1=O,i
COc1ccc(NC(=O)CNC(=O)c2ccc(OC)c(OC)c2)cc1Cl,i
Cc1cc(Cl)cc(Cl)c1OCC(=O)Nc1cccc(NC(=O)c2ccccc2Cl)c1,i
CC(CCC(=O)NCC(=O)O)C1CCC2C3CCC4CC(O)CCC4(C)C3CC(O)C12C (stereo not drawn),i
Cc1ccc(NC(=O)COc2ccc3cc(-c4ccc(F)cc4)c(=O)oc3c2)cc1,i
CCN1C(=O)c2cccc3c(S(=O)(=O)N4CCCC4C(=O)O)ccc1c23 (stereo not drawn),+
COc1ccc(S(=O)(=O)N(C)CC(=O)Nc2cccc(C(F)(F)F)c2)cc1C,i
CCC1(C)Cc2c(sc3nc(SCC(=O)Nc4ccc(Cl)cc4)nc(N)c23)CO1 (stereo not drawn),i
Nc1cc(N)nc(SCc2n[nH]c(=S)n2-c2ccccc2)n1,i
c1ccc2c(c1)[nH]c1nc(SCCN3CCCCC3)nnc12,i
NCCCCCCNC(=O)[C@H]1C[C@H]2C(=O)N[C@@H](Cc3ccccc3)C(=O)N2[C@H]1c1cccc(OCCO)c1,+
C[C@H]1CCCCO[C@@H](CN(C)C(=O)Nc2ccccc2)[C@@H](C)CN([C@@H](C)CO)C(=O)c2cc(NS(C)(=O)=O)ccc2O1,i
COc1cc(OC)cc(C(=O)Nc2ccc(S(=O)(=O)Nc3nc(C)cc(C)n3)cc2)c1,i
CCOc1ccc(N2C(=O)CC(Sc3nc(O)c(CC)c(=O)[nH]3)C2=O)cc1 (stereo not drawn),+
Cc1noc(C)c1NC(=O)N(C)C[C@H]1Oc2ccc(NC(=O)NC(C)C)cc2CC(=O)N([C@@H](C)CO)C[C@@H]1C,i
CSc1ccccc1NC(=O)CSc1nnnn1-c1ccccc1C,i
O=P(CCNCc1cccnc1)(c1ccccc1)c1ccccc1,+
O=C(CN(C1CCCCC1)S(=O)(=O)c1ccc(Br)cc1)Nc1c(F)cccc1F,i

# High-throughput results as filed in PubChem BioAssay.
